The list is not random: actives were taken first. Their share in the collection is about 3.5%.
mHTT-CaM PPI inh: mutant huntingtin-calmodulin interaction inhibitors – biochemical, AlphaScreen, primary screen | P42858 | AlphaScreen His-mHTT/GST-CaM binding, luminescence | inhibition, % at 15 µM | hit rate 3.6% among 190,000 | AID 1671202, 2021
Pf apPOL inh: Pf-apPOL inhibitors, biochemical, fluorescence; Recombinant Pf-apPOL, molecular beacon fluorescence, 1.5 h; inhibition, % at 10 µM; hit rate 0.25% among 210,000
Each line names hits and unclear results; the compound was inactive in the other large screens. Cut-off read from the data, not from the text of the source: active = inhibition above about 50%; inactive = the rest.

CN(CC#CC(C)(C)O)Cc1ccccc1	none
CCn1cc(/C=C2\C(=O)NC(=O)N(c3ccc(Br)cc3)C2=O)c2ccccc21	none
Cc1c(C(=O)Nc2cc(Cl)c(Cl)cc2Cl)cccc1[N+](=O)[O-]	none
CC1(c2ccccc2)CC(C)(C)N(C(=O)C(F)(F)F)c2ccccc21 (centres undefined)	none
O=C(NCc1ccc(Cl)cc1)c1cc2n(n1)CCCN(Cc1ccc(F)cc1)C2=O	none
O=C(Nc1ccccc1[N+](=O)[O-])c1ccc(Cl)c(S(=O)(=O)NCc2ccccc2)c1	none
Cn1ccc2c(-c3cccnc3)cc3c(c21)C1CCC3C1 (centres undefined)	none
CC(C)C(=O)NC(c1ccco1)c1ccc2cccnc2c1O (centres undefined)	mHTT-CaM PPI inh 99.7
N#Cc1c(C(F)(F)F)cc(-c2ccccc2)nc1SCCC(N)=O	none
O=C(c1ccccc1)N1CCN(Cc2cccc(Br)c2)CC1	none
CC(C)N1C(=O)C(C)(C(=O)Nc2cccc(F)c2)Oc2cccnc21 (centres undefined)	none
CCC1CCCCN1C/C=C/c1ccc(N(C)C)cc1 (centres undefined)	mHTT-CaM PPI inh 68
CCCNC(=O)c1ccc2ncc3c(=O)n(-c4ccc(Cl)cc4)[nH]c3c2c1	mHTT-CaM PPI inh 58
CC(=O)Nc1nc(C)c(-c2csc(Nc3ccc([N+](=O)[O-])cc3)n2)s1	none
COc1ccc(CN2COc3ccc4c(c3C2)OC(=Cc2ccco2)C4=O)cc1OC	mHTT-CaM PPI inh 53
O=C(CS(=O)(=O)Cc1ccccc1)Nc1nc(-c2ccccn2)cs1	mHTT-CaM PPI inh 87
COc1ccc(C(=O)N2CCc3c(c(C(=O)NCc4cccc(C)c4)nn3C)C2)cc1	none
CCCC(=O)N(CCN1CCOCC1)c1nc2ccc(Br)cc2s1	none
COCC(C)NC(=O)/C=C/c1ccc2c(c1)OCO2 (centres undefined)	none
Cc1ccc2cccc(SCc3nc(N)nc(Nc4ccccc4)n3)c2n1	mHTT-CaM PPI inh 61
CCCNC(=O)C1CC(=O)N(CCc2c[nH]c3ccc(Cl)cc23)C1 (centres undefined)	none
O=C1CC(O)(C(F)(F)F)OCC12CCCCC2 (centres undefined)	none (no result: Pf apPOL inh)
CSc1nnc(SCc2nc3ccccc3n2C)s1	none
O=[N+]([O-])c1ccc2nc(SCc3c[nH]c4ccccc34)sc2c1	mHTT-CaM PPI inh 58
Cc1cc(CNC(=O)C(=O)Nc2cc(Cl)ccc2C#N)c(C)o1	none
Cc1c(Cl)cccc1NC(=O)N1CCC2(CC1)Nc1cc(F)ccc1-n1cccc12	none
CCCc1cc2c(=O)c(-c3ccc(C(=O)OCC)o3)coc2cc1OC	none
O=C1NN(c2ccc(Br)cc2)C(=O)/C1=C/c1cc([N+](=O)[O-])c(Cl)cc1Cl	mHTT-CaM PPI inh 95
COc1cccc(NC(=O)N2CCC3(CC2)NC(=O)c2ccc(F)cc2N3C)c1	none
Cc1nc(N)sc1-c1csc(Nc2ccccc2)n1	mHTT-CaM PPI inh 89
C=C[C@H](CC(C)C)N(Cc1ccccc1)S(=O)(=O)N(Cc1ccc(OC)cc1)[C@H](C=C)CC(C)C	none
CC1=NN(c2ccccc2)C(=O)/C1=C/N(O)c1ccccc1	none
O=C1S/C(=C\c2ccc(O)c([N+](=O)[O-])c2)C(=O)N1c1ccccc1	none
Cc1ccc(C(=O)N2CCC(n3c(-c4ccco4)nc4cccnc43)C2)cc1C (centres undefined)	mHTT-CaM PPI inh 72
Cn1c(=O)c2ccnn2c2ccc(C(=O)NCc3ccccc3)cc21	none
C=CCCC(=O)NCC1(O)CCCC1	none
CC[C@H]1C(c2ccccc2)=NN(c2ccccc2)[C@@H]1CO	none
COc1cccc(-n2nc(C(=O)Nc3c(F)cccc3F)c3ccccc3c2=O)c1	none
C[C@@H](c1ccccc1)N1C[C@@H](COCc2ccccc2)Oc2cc(N3CC[C@@H](O)C3)ccc2S1(=O)=O	mHTT-CaM PPI inh 56.4
COc1ccccc1NC(=O)CC1COc2ccccc2NC1=O (centres undefined)	none
COc1ccc(OC)c(CN2CCc3nc(Nc4ccc(F)cc4)ncc3C2)c1	mHTT-CaM PPI inh 61
CC1(C)OCC2(CO1)CN(C(=O)c1ccc(=O)oc1)C2	none
Cc1nnc(C)c2c(C)n(C(C)c3ccccc3)c(C)c12 (centres undefined)	mHTT-CaM PPI inh 74.5
COc1ccc(NC(=O)c2cc3ccc(O)cc3oc2=Nc2ccc(C(=O)O)cc2)cc1OC	none
CCN(CC)c1cc2c(c3c1ccn3C)C1CCC2O1 (centres undefined)	none
Cc1nc(C)c(-c2nnc(NC(=O)CCS(=O)(=O)c3ccccc3)o2)s1	none
Cc1nc2ncccn2c1-c1csc(Nc2ccccc2)n1	mHTT-CaM PPI inh 97.0
O=[N+]([O-])c1cccc(C2Nc3ccccc3-c3nc4ccccc4n32)c1 (centres undefined)	none
CCOc1ccc(-c2[nH]ncc2Oc2ccccc2)c(O)c1	none
O=S(=O)(Nc1nccs1)c1ccc(N=Cc2cc(Br)ccc2O)cc1	mHTT-CaM PPI inh 88.0
Cc1cccnc1NC(=O)c1c(O)c2cccc3c2n(c1=O)CC3	mHTT-CaM PPI inh 80.0
Cc1cc(OCC(=O)Nc2ccc(C)c(C)c2)nc(N2CCC(C)CC2)n1	none
CCCC1=NN(c2ccccc2)C(=O)/C1=C\c1cc(Cl)c(O)c(OC)c1	mHTT-CaM PPI inh 66
Cc1nc2c(C(=O)NCCCN(C)C)cnn2c(C)c1Cc1c(F)cccc1Cl	none
Cc1ccc(C)n1-c1nc(C(=O)N2CCOCC2)cs1	none
O=C1CSC(c2ccccc2)N1c1ccc(Oc2ccccc2)cc1 (centres undefined)	mHTT-CaM PPI inh 78.0
Oc1ccc2ccccc2c1C1Nc2cccc3cccc(c23)N1	mHTT-CaM PPI inh 88.9 (no result: Pf apPOL inh)
CC(=O)N1CC=C2C(C#N)=C(N)C(C#N)(C#N)C(c3cccc(Cl)c3)C2C1 (centres undefined)	none
CCCN1CC=C2C(C#N)=C(N)C(C#N)(C#N)C(c3ccccc3Cl)C2C1 (centres undefined)	none
COc1cccc(C(=O)Nc2ccc(-n3nncc3-c3ccccc3)cc2)c1OC	mHTT-CaM PPI inh 57
CCOc1cc([N+](=O)[O-])cc(C=Nc2ccc3oc(-c4ccc(OC)cc4)nc3c2)c1O	none
CC(C)n1cc2cc(C(=O)N3CCN(Cc4ccc5c(c4)OCO5)CC3)sc2c1	mHTT-CaM PPI inh 65
Cc1ccc(NC(=O)N2CCC(N3CCN(Cc4ccccc4)C3=O)CC2)cc1F	none
CC(C)CN1CCN(C(=O)C2CCc3sc(C(=O)N4CCOCC4)cc3C2)CC1 (centres undefined)	none
CC1=NN(c2ccccc2)C(=O)/C1=C/c1ccc(-c2ccc([N+](=O)[O-])cc2C)o1	none
O=[N+]([O-])c1ccccc1-c1ccc(CN2CCN(c3ccccc3F)CC2)o1	none
CCC(=O)N1CCc2c(c(-c3nc(-c4ccccc4)no3)nn2C)C1	none
COc1cccc(NC(=O)N2CCc3c(c(COCc4ccccc4)nn3C)C2)c1	none
